# Test results from PubChem BioAssay (EPA / NIEHS).
# Inconclusive results are not listed. The source made the active and inactive calls. The calls were made as follows, unless noted: active = hit-call score of the fitted dose curve at least 0.9, where 1 is the maximum; inactive = score below 0.9.
# Columns and labels:
# [1] = CCTE_Shafer_MEA_dev_firing_rate_mean: CCTE's Neural Network Formation Assay for Mean Firing Rate, Shafer Lab (AID 2284031)
# Method in brief: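 Steps: seed rat cortical cells (1.5 x 10^5/well) with laminin on PEI-coated MEA; dose day 0; record DIV 5/7/9/12, full media and compound exchange after DIV 5 and 9 recordings; compute well-mean firing rate AUC.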
# [2] = CCTE_Shafer_MEA_dev_per_burst_spike_percent: CCTE's Neural Network Formation Assay for Percent of Spikes in a Burst, Shafer Lab (AID 2284032);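 also: fitted as a decrease in burst spike percentage below DMSO baseline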
# Method in brief: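 Value is trapezoidal AUC over recordings on days 5, 7, 9 and 12 of the well-mean fraction of spikes falling in single-electrode bursts; rat cortical cultures exposed continuously from plating, treatment renewed DIV 5 and 9, fitted downward against DMSO.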
# [3] = CCTE_Shafer_MEA_dev_active_electrodes_number: CCTE's Neural Network Formation Assay for Number of Active Electrodes, Shafer Lab (AID 2284040; active = hit-call score of the fitted dose curve at least 0.9, where 1 is the maximum;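 also: potency for loss of active electrodes versus DMSO so lower counts are hits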)
# Method in brief: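 Counts electrodes per well firing at least 5 spikes/min, recorded on days 5, 7, 9 and 12 in rat cortical cultures dosed continuously from plating (treatment refreshed DIV 5, 9). Value is the area under the curve over recordings, fitted downward relative to DMSO.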
# [4] = CCTE_Shafer_MEA_dev_burst_rate: CCTE's Neural Network Formation Assay for Burst Rate, Shafer Lab (AID 2284042)
# Method in brief: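 Rat primary cortical cultures on PEI/laminin MEA; compound from plating, re-dosed at DIV 5, 9 media change. Single-electrode bursts/recording length, well mean of active electrodes; AUC over DIV 5–12 recordings; loss-of-signal vs DMSO.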
# [5] = CCTE_Shafer_MEA_dev_bursting_electrodes_number: CCTE's Neural Network Formation Assay for Number of Bursting Electrodes, Shafer Lab (AID 2284043; active = hit-call score of the fitted dose curve at least 0.9, where 1 is the maximum;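 also: potency is for loss of bursting electrodes relative to DMSO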)
# Method in brief: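 Counted: electrodes with burst rate ≥1 per 2 min in each well. Cells: primary rat cortex, 1.5 x 10^5/well, on 16-electrode MEA wells. Exposure: DIV 0–12, compound renewed DIV 5 and 9. Recording days 5, 7, 9, 12; AUC vs DMSO baseline.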
# [6] = CCTE_Shafer_MEA_dev_per_burst_interspike_interval: CCTE's Neural Network Formation Assay for Burst Interspike Interval, Shafer Lab (AID 2284044)
# Method in brief: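 Readout is the average time between spikes inside single-electrode bursts, taken as a well mean across bursting electrodes. Cortical neurons from rat developed networks on MEA plates under continuous 12-day exposure; recordings on days 5, 7, 9 and 12 were integrated by trapezoidal AUC.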
# [7] = CCTE_Shafer_MEA_dev_burst_duration_mean: CCTE's Neural Network Formation Assay for Mean Burst Duration, Shafer Lab (AID 2284045)
# Method in brief: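 Network-formation assay in primary rat cortical neurons; treatment spans twelve days of development. Mean burst duration per well is integrated by trapezoidal AUC and fitted in the loss-of-signal direction against DMSO baseline.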
# [8] = CCTE_Shafer_MEA_dev_interburst_interval_mean: CCTE's Neural Network Formation Assay for Mean Interburst Interval, Shafer Lab (AID 2284046);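 also: well-mean interburst interval of bursting electrodes as AUC over four recording days; curve fitted for decrease in interburst interval relative to DMSO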
# Method in brief: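 Rat cortical neurons, 1.5 x 10^5 cells/well, 48-well MEA; compound from day 0 through DIV 12, media and treatment renewed DIV 5/9. Recordings DIV 5, 7, 9, 12; well-mean interburst interval → trapezoidal AUC, loss direction vs DMSO.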
# [9] = CCTE_Shafer_MEA_dev_inter_network_spike_interval_mean: CCTE's Neural Network Formation Assay for Mean Inter-network Spike Interval, Shafer Lab (AID 2284047)
# Method in brief: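 Primary rat cortical neurons on PEI-coated 48-well MEAs (16 electrodes/well) were exposed from plating day 0 to DIV 12, with dosing renewed at DIV 5 and 9. Recordings at DIV 5, 7, 9, 12 were collapsed by trapezoidal AUC, loss-of-signal fit vs DMSO.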
# [10] = CCTE_Shafer_MEA_dev_network_spike_number: CCTE's Neural Network Formation Assay for Number of Network Spikes, Shafer Lab (AID 2284048)
# Method in brief: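 Extracellular recordings from 16-electrode wells track network formation in rat cortical cultures under continuous treatment from plating. The endpoint is network spike number, expressed as AUC across DIV 5–12 relative to DMSO vehicle.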
# [11] = CCTE_Shafer_MEA_dev_network_spike_peak: CCTE's Neural Network Formation Assay for Mean Number of Electrodes in Network Spike, Shafer Lab (AID 2284049);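 also: fitted for loss of signal meaning fewer electrodes in network spikes than DMSO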
# Method in brief: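 Continuous 12-day exposure of rat cortical cultures, starting at plating, on MEA plates. Endpoint: electrodes participating in network-spike peaks, AUC across DIV 5–12, DMSO as negative control.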
# [12] = CCTE_Shafer_MEA_dev_spike_duration_mean: CCTE's Neural Network Formation Assay for Mean Spike Duration, Shafer Lab (AID 2284051);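 also: mean network spike duration pooled as area under curve over DIV 5 to 12 recordings; potency for a decrease in mean network spike duration versus DMSO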
# Method in brief: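 Rat cortical primary cultures, 48-well MEA (16 electrodes/well); compound from plating, renewed DIV 5, 9. Network spike duration (AxIS adaptive detector) recorded DIV 5/7/9/12, combined as trapezoidal AUC; loss direction vs DMSO.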
# [13] = CCTE_Shafer_MEA_dev_network_spike_duration_std: CCTE's Neural Network Formation Assay for Standard Deviation of Network Spike Duration, Shafer Lab (AID 2284052);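 also: area under curve of spike duration SD across recording days 5 to 12; hits are decreases in network spike duration SD versus DMSO vehicle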
# Method in brief: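 Rat cortical cultures, 1.5 x 10^5 cells/well, exposed continuously from plating to DIV 12 with media/compound renewal at DIV 5, 9. Spontaneous activity recorded DIV 5/7/9/12, AxIS adaptive spike detector; AUC across days; negative direction vs DMSO.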
# [14] = CCTE_Shafer_MEA_dev_per_network_spike_spike_number_mean: CCTE's Neural Network Formation Assay for Mean Number of Spikes in a Network Spike, Shafer Lab (AID 2284053)
# Method in brief: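 Rat cortical primary cultures on 48-well MEA; compound from day 0, re-dosed with full media change DIV 5, 9. Recorded DIV 5, 7, 9, 12; spikes in 0.05 s window at network-spike peak ÷ total network spikes; AUC; loss vs DMSO.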
# [15] = CCTE_Shafer_MEA_dev_per_network_spike_spike_percent: CCTE's Neural Network Formation Assay for Percent of Spikes in a Network Spike, Shafer Lab (AID 2284054)
# Method in brief: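 Developing networks of rat cortical neurons are dosed at day 0 and recorded extracellularly four times up to day 12. The endpoint is the area under the curve of percent spikes in network spikes, fitted in the negative direction relative to DMSO.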
# [16] = CCTE_Shafer_MEA_dev_LDH: CCTE's Lactate Dehydrogenase Assay for Cytotoxicity in the Neural Network Formation Assay, Shafer Lab (AID 2284068; active = hit-call score of the fitted dose curve at least 0.9, where 1 is the maximum;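 also: exposure for twelve days from plating with re-dosing on DIV 5 and 9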)
# Method in brief: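 Rat cortical primary neurons, MEA culture; dosing day 0–12, full medium plus compound exchange DIV 5, 9. Read-out: LDH enzyme activity, spectrophotometric. DMSO = negative control/baseline; signal loss → cytotoxicity.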
# [17] = CCTE_Shafer_MEA_dev_AB: CCTE's Alamar Blue Assay for Cytotoxicity in the Neural Network Formation Assay, Shafer Lab (AID 2284083; active = hit-call score of the fitted dose curve at least 0.9, where 1 is the maximum;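 also: resazurin reduction fluorescence as viability of cultured neurons; twelve days of exposure from plating with re-dosing on DIV 5 and 9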)
# Method in brief: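 Rat cortical primary cultures, 1.5 x 10^5 cells/well on MEA; continuous compound exposure over 12 days of network development, re-dosed with full medium change DIV 5 and 9. Alamar Blue fluorescence; loss of signal = cytotoxicity vs DMSO baseline.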
# [18] = CCTE_Shafer_MEA_dev_correlation_coefficient_mean: CCTE's Neural Network Formation Assay for Mean Correlation Coefficient, Shafer Lab (AID 2284093);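 also: well mean pairwise spike train correlation integrated as AUC over recording days 5 to 12; potency fitted for loss of correlation relative to DMSO vehicle wells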
# Method in brief: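 Rat cortical cultures, 1.5 x 10^5 cells/well, dosed from day 0 for 12 days. Spontaneous spikes recorded DIV 5/7/9/12; electrode-pair correlation coefficients averaged, AUC taken. Fit in loss direction vs DMSO.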
# [19] = CCTE_Mundy_HCI_Cortical_Synap_Neur_Matur_NeuriteSpotCountPerNeuriteLength: CCTE's Synaptogenesis and Neurite Maturation Assay in rat cortical cells for Neurite Spot Count per Neurite Length, Mundy Lab (AID 2284210)
# Method in brief: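 Neurite-associated synapse density (synaptophysin puncta per unit neurite length) is measured by fluorescence high-content imaging in rat cortical cultures treated from DIV 7 and fixed at DIV 12, with DMSO as negative control.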
# [20] = CCTE_Mundy_HCI_Cortical_Synap_Neur_Matur_BPCount: CCTE's Synaptogenesis and Neurite Maturation Assay in rat cortical cells for Branch Point Count, Mundy Lab (AID 2284211)
# Method in brief: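 HCI read-out of branch points from MAP2/synaptophysin/Hoechst immunofluorescence; rat cortical cultures, AraC DIV 5, dosing DIV 7, fixed DIV 12; fit in positive direction vs DMSO baseline.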
# [21] = CCTE_Mundy_HCI_Cortical_Synap_Neur_Matur_NeuriteLength: CCTE's Synaptogenesis and Neurite Maturation Assay in rat cortical cells for Neurite Length, Mundy Lab (AID 2284214)
# Method in brief: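 Cultures of rat primary cortical cells received chemical at DIV 7 and were fixed at DIV 12, after glial arrest with AraC at DIV 5. Neurite length was measured by automated imaging of MAP2 immunofluorescence.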
# [22] = CCTE_Mundy_HCI_Cortical_Synap_Neur_Matur_SynapseCount: CCTE's Synaptogenesis and Neurite Maturation Assay in rat cortical cells for Synapse Count, Mundy Lab (AID 2284218)
# Method in brief: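 Cells were plated, allowed 2 hr to attach, treated with AraC at DIV 5, then exposed to chemicals from DIV 7 until DIV 12. After fixation and MAP2/synaptophysin immunolabelling, synapses per neuron were quantified by automated imaging against DMSO.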
# [23] = CCTE_Mundy_HCI_Cortical_Synap_Neur_Matur_NeuriteCount: CCTE's Synaptogenesis and Neurite Maturation Assay in rat cortical cells for Neurite Count, Mundy Lab (AID 2284222)
# Method in brief: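 Primary rat cortical cells were plated, treated with AraC at DIV 5, then exposed to chemicals from DIV 7 through DIV 12. After fixation and immunostaining for MAP2 and synaptophysin, imaging quantified neurites, with DMSO as the negative control.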
# [24] = CCTE_Mundy_HCI_Cortical_Synap_Neur_Matur_CellBodySpotCount: CCTE's Synaptogenesis and Neurite Maturation Assay in rat cortical cells for Cell Body Spot Count, Mundy Lab (AID 2284223)
# Method in brief: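 Read-out: cell body-associated synaptophysin puncta per neuron, imaged after MAP2, synaptophysin and Hoechst staining. Rat cortical cells, AraC DIV 5, chemical dosing DIV 7, fixation DIV 12. Activity fitted in positive direction relative to DMSO baseline.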
# [25] = CCTE_Mundy_HCI_Cortical_Synap_Neur_Matur_NeuronCount: CCTE's Synaptogenesis and Neurite Maturation Assay in rat cortical cells for Neuron Count, Mundy Lab (AID 2284242; active = hit-call score of the fitted dose curve at least 0.9, where 1 is the maximum;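 also: neuron number from Hoechst nuclei and MAP2 staining by high-content imaging; hits reduce neuron count versus DMSO baseline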)
# Method in brief: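 Cortical cells from rat are plated, treated with AraC at DIV 5, and exposed to test chemicals with a media change at DIV 7. At DIV 12 they are fixed and immunostained (MAP2, synaptophysin), and imaged neuron counts are compared against DMSO controls.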
compound,measurement,setting,value
[O]=[V]([OH])([OH])[OH],outcome,[1],inactive
same,AC50,[2],15 µM (active)
same,AC50,[3],15 µM (active)
same,outcome,[4],inactive
same,AC50,[5],9.39 µM (active)
same,outcome,[6],inactive
same,outcome,[7],inactive
same,outcome,[8],inactive
same,outcome,[9],inactive
same,outcome,[10],inactive
same,AC50,[11],10.7 µM (active)
same,AC50,[12],15 µM (active)
same,outcome,[13],inactive
same,AC50,[14],13.9 µM (active)
same,AC50,[15],15 µM (active)
same,AC50,[16],24.3 µM (active)
same,AC50,[17],28 µM (active)
same,AC50,[18],13.6 µM (active)
same,AC50,[19],40.2 µM (active)
same,AC50,[20],12.2 µM (active)
same,AC50,[21],27 µM (active)
same,AC50,[22],15.4 µM (active)
same,AC50,[23],78.5 µM (active)
same,AC50,[24],44.3 µM (active)
same,AC50,[25],19.6 µM (active)
